Screening data from PubChem.
IMPase Li cell – IMPase inhibition in cells with lithium potentiation. CHO-M1 cells, IP1 TR-FRET (IP-One), carbachol + lithium. Potency, µM (titrated, usually from 59.4 µM), for the others: at the top dose activity, negative = IMPase inhibition, actives largely listed as inhibitors. hit rate 0.35% among 210,000;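 note: IP1 builds up when IMPase is blocked and the TR-FRET signal falls; potency is the fitted concentration of half-maximal effect; plate controls were basal vehicle for no effect and high inhibitor control for full effect; nearly all actives have a fitted effect of over 50% in size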
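CHO cells stably expressing M1 receptor (2000/well, cultured 16–30 h) treated 30 min at 37C with compound plus low lithium. Cytosolic IP1 by TR-FRET (665/620 ratio and 620 channel) after 10 min lysis; AC50 by Hill fit.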
HPGD inh – blocks human HPGD enzyme activity. P15428. purified HPGD, NADH fluorescence kinetic, PGE2 substrate. Potency, µM, for the others: at the highest dose activity change, negative = inhibition, most hits filed as inhibitors. hit rate 4.3% among 150,000. AID 894; active = well fitted inhibition curve with a large enough effect, not every such curve was filed as active; inconclusive = small, poorly fitted or top-dose-only effect, or another doubt; inactive = no such curve, though single readings can be large or run the other way; note: potency is the fitted concentration of half-maximal effect
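20 nM HPGD preincubated 15 min at room temperature with compound in 50 mM Tris-HCl pH 8, 0.01% Tween 20. Started with 1 mM NAD+ and 30 uM prostaglandin E2; NADH fluorescence (360/450 nm) read 5 times over 30-s intervals, last minus first.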
ALDH1A1 block – ALDH1A1 (human) enzyme inhibition; P00352; Purified ALDH1A1, NADH fluorescence, propionaldehyde substrate; Potency, µM (highest dose often 75.3 µM), for the others: at the top dose activity, negative = inhibition, hits mostly inhibitors; hit rate 7.3% among 220,000; active = well fitted inhibition curve with a large enough effect, not every such curve was filed as active; inconclusive = small, poorly fitted or top-dose-only effect, or another doubt; inactive = no such curve, though single readings can be large or run the other way;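 note: potency is the fitted concentration of half-maximal effect; plate controls were no enzyme wells and a reference inhibitor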
IMPase cell inh – membrane-permeable compound that blocks inositol monophosphatase. CHO-M1 cells, IP1 accumulation, HTRF TR-FRET ratio. P97697. 120,000 tested, under 10 active. inhibition (IP1 accumulation), % at 46.1 µM; active = well fitted curve in the direction sought with a large enough effect in the signal ratio, not every such curve was filed as active; inconclusive = small, poorly fitted or top-dose-only effect, or a change in a side signal; inactive = no such curve, though single readings can be large or run the other way; the % refers to the signal ratio;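 note: cells stimulated with carbachol in lithium chloride buffer; plate controls were DMSO basal wells for no effect and reference inhibitor wells for full effect; higher means more IMPase inhibition seen as more IP1 and lower FRET ratio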
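Cellular IMPase inhibition is scored as a rise in cytosolic IP1, detected by competitive TR-FRET between d2-labelled IP1 and a europium anti-IP1 antibody. M1-expressing CHO cells were stimulated with carbachol for 30 min at 37C, with lithium (50 mM LiCl) present in the buffer.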
ALOX12 inhib – 12-hLO (ALOX12) enzyme inhibition. purified 12-hLO, xylenol orange hydroperoxide absorbance. Potency, µM (series often up to 57.1 µM), for the others: at the highest dose activity change, negative = inhibition, hits mostly inhibitors. P18054. hit rate 0.12% among 150,000. AID 1452; note: potency is the fitted concentration of half-maximal effect; nearly all actives have a fitted effect of over 55% in size
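Hydroperoxide output read as Fe(III)-xylenol orange absorbance, 573-to-405 nm ratio, after 30 min reaction with 40 uM arachidonic acid. Enzyme: 150 nM purified human 12hLO, 15 min compound preincubation; 25 mM Hepes pH 7.0, room temperature.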
PNC inhibitor – blocks assembly of the perinucleolar compartment. PC3M PTB-GFP, PNC prevalence imaging, 16 h; stronger effect = lower value. activity change (PNC), negative = inhibition, % at 10 µM. hit rate 3.1% among 140,000. AID 2417;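 active = readout at or below -70, meaning at least 70% loss of cells showing the perinucleolar compartment, a nuclear body marking cancer cells; inconclusive = readout between -30 and a set limit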;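 note: plate controls were DMSO wells for no effect and camptothecin positive control wells for full effect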
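Compounds are pinned in duplicate onto adhered PC3M cells stably expressing GFP-tagged PTB and incubated 16 h at 37 C. Cells are then fixed, nuclei stained with Hoechst, and PNC-positive cells counted.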
* marks the source's active call; other numbers are inactive results; [ ] = dose if it differs, or a comment. The list is not random: actives were taken first. Their share in the collection is about 11%. Unless noted, calls come from the whole dose curve; as a rule, active = well fitted curve in the direction sought with a large enough effect; inconclusive = small, poorly fitted or top-dose-only effect, or another doubt; inactive = no such curve, though single readings can be large; an effect the other way counts as inactive or inconclusive. Unless noted, % is set by controls: 0 for no effect and ±100 for the full control effect.

Nc1ccccc1S(N)(=O)=O was read as IMPase Li cell -3%, HPGD inh -11%, ALDH1A1 block 4%[20.9 µM], IMPase cell inh 1[20.6 µM] and ALOX12 inhib -1%[25.6 µM].
`c1ccc2c(c1)OC(CCCN1CCCCC1)c1ccccc1S2` (configuration not stated) gave IMPase Li cell 19%, HPGD inh -8%, ALDH1A1 block 4%, IMPase cell inh 8, ALOX12 inhib 7% and PNC inhibitor -100*.
CC1CCCN(C(=O)c2ccncc2)C1 (configuration not stated) was read as IMPase Li cell 20%[38.3 µM], HPGD inh -30%, ALDH1A1 block 3%, IMPase cell inh 6, ALOX12 inhib -5% and PNC inhibitor inconclusive.
Screening O=C(c1ccco1)N(CCC(c1ccccc1)c1ccco1)Cc1ccccc1 (configuration not stated) returned IMPase Li cell 13%, HPGD inh -20%, ALDH1A1 block 8.9µM*, ALOX12 inhib -3% and PNC inhibitor -20.
For CN(C)S(=O)(=O)c1ccc(C(=O)NCc2nnc(SCC(=O)Nc3ccc(F)cc3)n2-c2ccc(F)cc2)cc1 the results were IMPase Li cell -7%, HPGD inh -12%, ALDH1A1 block 7.1µM*, ALOX12 inhib 0% and PNC inhibitor 37.
For Cc1ccc(NC(=O)CCNCc2ccco2)cc1S(=O)(=O)N(C)C the results were IMPase Li cell 17% and ALDH1A1 block 16µM*.
Screening CC(C(=O)NCCN1C(=O)S/C(=C\c2cccnc2)C1=O)N1C(=O)c2ccccc2C1=O (configuration not stated) returned IMPase Li cell 4%, HPGD inh -6%, ALDH1A1 block 1%, ALOX12 inhib -2% and PNC inhibitor -105*.
Screening CN(C)c1nc(-c2ccoc2)nc2ccccc12 returned IMPase Li cell 10%, HPGD inh -1%, ALDH1A1 block -10% and ALOX12 inhib -4%.
Screening Nc1nc(SCCO)[nH]c(=O)c1NC(=O)c1ccccc1F returned IMPase Li cell -8% and ALDH1A1 block 13%.
Screening COC(=O)C(Cc1ccc(O)cc1)NC(=O)c1ccccc1 (configuration not stated) returned IMPase Li cell 24%[38.3 µM], HPGD inh -2%, ALDH1A1 block 3%, IMPase cell inh 1, ALOX12 inhib 0% and PNC inhibitor inconclusive.
CN1CCN(c2ncc3ncc(=O)n(C4CC4)c3n2)CC1 was read as IMPase Li cell -6% and ALDH1A1 block inconclusive.
Screening Cc1occc1C(=O)NN=C1C2CC3CC(C2)CC1C3 returned IMPase Li cell -1%, HPGD inh -7%, ALDH1A1 block inconclusive, IMPase cell inh inconclusive, ALOX12 inhib -1% and PNC inhibitor -100*.
`O=C(NC(=S)N1CCN(C(c2ccccc2)c2ccccc2)CC1)c1ccc(S(=O)(=O)N2CCOCC2)cc1` gave IMPase Li cell -1%, HPGD inh -10%, ALDH1A1 block 2%, IMPase cell inh -1, ALOX12 inhib 0% and PNC inhibitor 2.
O=C(CN1CCN(c2ccc(O)cc2)CC1)Nc1cc(S(=O)(=O)N2CCCCC2)ccc1Cl was read as IMPase Li cell 5% and ALDH1A1 block 24µM*.
`O=C(NC(=S)Nc1ccc(N2CCOCC2)c(Cl)c1)C(c1ccccc1)c1ccccc1` gave IMPase Li cell 0%[38.3 µM], HPGD inh -18%, ALDH1A1 block 11µM*, IMPase cell inh 6, ALOX12 inhib inconclusive and PNC inhibitor inconclusive.
For CN(C)S(=O)(=O)c1cccc(NC(=S)NC(=O)C2CCCCC2)c1 the results were IMPase Li cell 4%, HPGD inh -12%, ALDH1A1 block inconclusive, ALOX12 inhib -19% and PNC inhibitor inconclusive.
Cc1coc2c1C(=O)C(=O)c1c-2ccc2c1CCCC2(C)C was read as IMPase Li cell 13%, HPGD inh 16µM*, ALDH1A1 block 20µM* and ALOX12 inhib inconclusive.
For O=C(O)c1cccc(NC2=C(Cl)C(=O)c3ccccc3C2=O)c1 the results were IMPase Li cell 27% and ALDH1A1 block 32µM*.
